This is an account of results in PubChem BioAssay (NCATS).

Records with an inconclusive call do not appear. A number with no mark means an inactive call. Activity calls are given as the source filed them. Calls come from the whole dose curve; as a rule, active = well fitted inhibition curve with a large enough effect; inconclusive = small, poorly fitted or top-dose-only effect; inactive = flat fitted curve, though single readings scatter.
% is set by controls: 0 for no effect and ±100 for the full control effect; potency is the fitted concentration of half-maximal effect.

Dual specificity protein kinase CLK4 (Homo sapiens), sequence (Q9HAZ1 whole entry, looked up): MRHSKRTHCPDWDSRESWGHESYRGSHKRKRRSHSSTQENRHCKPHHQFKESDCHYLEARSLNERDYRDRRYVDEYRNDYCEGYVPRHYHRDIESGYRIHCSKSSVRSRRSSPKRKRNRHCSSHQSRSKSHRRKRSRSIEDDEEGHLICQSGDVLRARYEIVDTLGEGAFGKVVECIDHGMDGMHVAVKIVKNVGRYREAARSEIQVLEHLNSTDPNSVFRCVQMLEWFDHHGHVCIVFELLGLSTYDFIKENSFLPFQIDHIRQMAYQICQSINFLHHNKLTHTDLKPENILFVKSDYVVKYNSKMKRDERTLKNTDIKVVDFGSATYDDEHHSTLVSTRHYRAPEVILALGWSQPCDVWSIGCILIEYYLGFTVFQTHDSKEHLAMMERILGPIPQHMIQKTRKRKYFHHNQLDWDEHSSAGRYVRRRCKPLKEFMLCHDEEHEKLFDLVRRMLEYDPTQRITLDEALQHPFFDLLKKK

This assay concerns the target Dual specificity protein kinase CLK4 (Homo sapiens) (UniProt Q9HAZ1). Kind of assay: qHTS Assay for Inhibitors of CDC-like Kinase 4 (ADP-FP Assay) (AID 1795).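 For activity change, negative = inhibition: recombinant human CLK4 phosphorylating RS repeat peptide at 1 µM ATP.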 Note: nearly all actives have a fitted effect of over 60% in size. The settings on record: Transcreener ADP fluorescence polarization; series mostly up to 50 µM; activity change, negative = inhibition: at the top concentration. Here is the method: NIH Molecular Libraries Probe Production Centers Network [MLPCN] NIH Chemical Genomics Center [NCGC] MLPCN Grant: 1R03MH084827-01 Assay Submitter (PI): Tom Misteli NCGC Assay Overview: Clk4 (Invitrogen cat # PV3839) was assayed using ATP and the RS repeat peptide (AnaSpec cat # 61722) as substrates using Transcreener (trade mark), a competitive fluorescence polarization (FP) assay. For the present assay, we used the Orange TranscreenerTM ADP2 (BellBrooks Labs, Madison, Wis) detection system to monitor ADP production in the kinase reaction. […] This allows the ADP tracer to freely rotate leading to a decrease in the observed FP value. The amount of ADP produced can then be calculated using a calibration curve. The positive control for the assay was TG003 (Sigma-Aldrich, cat # 300801-52-9) which is a Clk4 inhibitor [2].
NCGC Assay Protocol Summary: Two uL/well of substrate-buffer solution (100 uM RS peptide, 1 uM ATP, 25 mM Tris pH7.5, 10 mM MgCl2, 0.5 mM EGTA, 2.5 mM DTT, 0.01% Triton X-100 final concentration) was dispensed into 1,536-well assay plates (Greiner, solid black medium-binding plates) with Aurora Discovery BioRAPTR Flying Reagent Dispenser (FRD; Beckton-Dickenson). Using a Kalypsys pin tool equipped with a 1,536-pin tool, 23 nL of compound solution was transferred to the assay plate. Two uL/well Clk4-buffer solution (6.25 nM Clk4, 25 mM Tris pH 7.5, 10 mM MgCl2, 0.5 mM EGTA, 2.5 mM DTT, 0.01% Triton X-100, final concentration) was then added using the FRD yielding a total kinase reaction volume of 4 uL/ well. Then 4 uL/well of detection mixture (4 nM orange fluorescent tracer, 1 ug/mL ADP antibody, final concentration) was then added after an hour and the polarization signal was measured using the EnVision plate reader (PerkinElmer, Waltham, MA) after 30 min of room temperature incubation using the following filters and program settings: BODIPY TMR FP dual Enh mirror (barcode 682); BODIPY-TMR 531 (barcode 105) excitation; BODIPY-TMR FP P/S polarized 595 nm filters (barcodes 210 and 211, respectively); 100% light; 150 flashes; 1.35 G-factor; Detector gains were 685 for the 1st detector; 630 for the 2nd detector.
As for `COc1cccc(Nc2ncc3ncc(=O)n(CCC#N)c3n2)c1`, the Potency is 2.51 µM (active). On to `COc1ccc(-c2nc3cnc(N4CCN(C)CC4)nc3n(CCc3ccccc3)c2=O)cc1`, for which the “activity change, negative = inhibition” value was 11.3%. Same read-out and setting: the figure for `Cc1nc2cnc(N3CCN(C)CC3)nc2n(CCc2ccccc2)c1=O` is 5.51%; for `N#CCCn1c(=O)c(-c2cccc(C#N)c2)nc2cnc(Oc3cccc(Cl)c3)nc21` it is 8.05%; for `CN(C)c1ccc(-c2cncnc2NCCN2CCOCC2)cc1` it is 3.22%. On the same count and under the same terms, under `Cn1cc(-c2nc3cnc(N4CCNCC4)nc3n(CCc3ccccc3)c2=O)c2ccccc21` stands 4.13%. Regarding `Clc1ccccc1-c1nc(Nc2ccncc2)c2ccccc2n1`, the Potency is 10 µM (active).

As to `COc1cccc(-c2nc(N(C)C)c3ccccc3n2)c1`, the Potency is 11.2 µM (active). As to `Cc1ccccc1-c1nc(Nc2ccncc2)c2ccccc2n1`, the “activity change, negative = inhibition” value was -14.7%. As to `Cn1c(=O)c(-c2ccc(Cl)cc2)nc2cncnc21`, the “activity change, negative = inhibition” value was -4.59%.

For `COCCn1c(=O)c(-c2cccc(C#N)c2)nc2cnc(Oc3cccc(Cl)c3)nc21`, the “activity change, negative = inhibition” value is 4.67%. As to `COc1ccc2[nH]cc(CCNc3ncncc3-c3ccccc3Cl)c2c1`, the Potency is 12.6 µM (active).

`COc1ccccc1CNc1nc(-c2ccoc2)nc2ccccc12`: the “activity change, negative = inhibition” value is -7.27%. Regarding `COc1cccc(-c2ccc3ncnc(NCc4cnc(C)cn4)c3c2)c1`, the Potency was 1.41 µM (active). With `CCNc1ncc2nc(-c3ccccc3)c(=O)n(CCC#N)c2n1`, the “activity change, negative = inhibition” value is 4.36%. As for `O=c1c(CCc2ccccc2)nc2cnc(N3CCNCC3)nc2n1Cc1cccs1`, the “activity change, negative = inhibition” value is 4.15%. The same measure, in the same setting: under `COc1cccc(-c2cncnc2NCCN2CCOCC2)c1` stands 5.66%; under `O=c1c(CCc2ccccc2)nc2cnc(Nc3ccccc3)nc2n1C[C@H]1CCCO1`, -0.613%. As for `COCCn1c(=O)c(-c2ccc(F)cc2)nc2cnc(Nc3cccc(OC)c3)nc21`, the “activity change, negative = inhibition” value is 7.82%. Regarding `COc1ccccc1CNc1nc(-c2ccc(C(=O)N(C)C)cc2)nc2ccccc12`, the “activity change, negative = inhibition” value was -14.1%. Same read-out and setting: under `CN(C)c1ncc2nc(CCc3ccccc3)c(=O)n(Cc3cccs3)c2n1` stands 5.51%; under `COCCn1c(=O)c(-c2cccs2)nc2cnc(N3CCNCC3)nc21`, 1.38%. Same read-out and setting: under `COCCn1c(=O)c(CCc2ccccc2)nc2cnc(N(C)C)nc21` stands 6.78%. Same read-out and setting: the figure for `CN(C)c1ccc(-c2cncnc2NCCc2cnc[nH]2)cc1` is -18.1%; for `FC(F)(F)c1ccccc1-c1nc(NCc2cccnc2)c2ccccc2n1` it is -3.06%; for `CN(C)c1nc(-c2ccc3c(c2)OCO3)nc2ccccc12` it is 0.0766%. Regarding `CN1CCN(c2nc(-c3cccnc3)nc3ccccc23)CC1`, the “activity change, negative = inhibition” value was -20.9%.

Turning to `CCNc1ncc2ncc(=O)n(Cc3ccc(F)cc3)c2n1`, the Potency is 11.2 µM (active). On the same count and under the same terms, under `COc1ccccc1CNc1ncnc2ccc(-c3cccc(NS(C)(=O)=O)c3)cc12` stands 7.08 µM (active).

Turning to `COc1ccccc1-c1nc(Nc2ccncc2)c2ccccc2n1`, the Potency is 14.1 µM (active). Take `CN(C)c1ncnc2ccc(-c3cccc(NS(C)(=O)=O)c3)cc12`: the Potency is 12.6 µM (active). Regarding `CN1CCN(c2ncc3nc(-c4cn(C)c5ccccc45)c(=O)n(C[C@H]4CCCO4)c3n2)CC1`, the “activity change, negative = inhibition” value was 7.2%. Still for that read-out and setting: under `Cc1ccccc1-c1ccc2ncnc(NCCN3CCOCC3)c2c1` stands -26.1%.

Regarding `COCCn1c(=O)c(-c2ccccc2)nc2cnc(Oc3cccc(Cl)c3)nc21`, the “activity change, negative = inhibition” value was 5.74%. Consider `c1cn(-c2ncnc3ccc(-c4ccoc4)cc23)cn1`, for which the Potency is 0.0708 µM (active). Consider `COc1ccccc1-c1nccc(NCc2cccs2)n1`, for which the “activity change, negative = inhibition” value was 7.5%. `Cc1ccccc1-c1ccc2ncnc(-n3ccnc3)c2c1`: the Potency is 3.98 µM (active). Same read-out and setting: the figure for `COc1cccc(-c2ccc3ncnc(N4CCNCC4)c3c2)c1` is 1 µM (active). With `COc1cccc(Cn2c(=O)cnc3cnc(N(C)C)nc32)c1`, the “activity change, negative = inhibition” value is -20.3%. For the compound `COc1ccc2[nH]cc(CCNc3ncncc3-c3ccc4c(c3)OCO4)c2c1`, the Potency is 10 µM (active).
